This is part of a sample that, as a whole, favours compounds with a hit. Of some 79,000 tested, about 15% had one in any assay. Cut-off read from the data, not from the text of the source: active = growth inhibition above about 70%; inactive = the rest.
How the values were obtained:
[1] = NCI Yeast Anticancer Drug Screen. Data for the rad50 strain (AID 155);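 note: 0% = growth of vehicle-only cultures of the same strain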; settings: S. cerevisiae rad50 strain growth inhibition; at 50.0 µM; active compounds read high
How it was run: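 DNA repair mutant yeast, compound exposure, growth read-out; inhibition is taken relative to vehicle.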

[2] = NCI Yeast Anticancer Drug Screen. Data for the mec2-1 strain (AID 157); settings: S. cerevisiae mec2-1 strain, at 50.0 µM, active compounds read high
How it was run: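 Compounds were applied to mec2-1 yeast cells. Their growth was then compared with that of vehicle-treated cultures to give growth inhibition.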

[3] = NCI Yeast Anticancer Drug Screen. Data for the sgs1 mgt1 strain (AID 161);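 note: 0% = growth of cultures given vehicle only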; settings: S. cerevisiae sgs1 mgt1 strain, at 50.0 µM, active compounds read high
How it was run: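 Growth of a repair-deficient yeast mutant was monitored after compound treatment and expressed as inhibition relative to vehicle-treated cultures.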

[4] = NCI Yeast Anticancer Drug Screen. Data for the cln2 rad14 strain (AID 165);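 note: 0% = growth equal to vehicle treated cultures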; settings: S. cerevisiae cln2 rad14 strain, at 50.0 µM, active compounds read high
How it was run: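 Strain: cln2 rad14 yeast, altered in cell cycle control and DNA damage repair. Read-out: growth inhibition vs vehicle.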

[5] = NCI Yeast Anticancer Drug Screen. Data for the bub3 strain (AID 167); settings: S. cerevisiae bub3 mutant strain, at 50.0 µM, active compounds read high
How it was run: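 In this screen, a yeast mutant lacking normal mitotic checkpoint function is challenged with compound. Relative growth versus vehicle gives the inhibition value.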

[6] = NCI Yeast Anticancer Drug Screen. Data for the mlh1 rad18 strain (AID 175); settings: S. cerevisiae mlh1 rad18 strain growth inhibition; at 50.0 µM; active compounds read high
How it was run: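 A repair-deficient yeast strain is exposed to test compound, and growth is scored relative to vehicle-treated controls.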

Measured: growth inhibition

CN(C)c1ccc(/C=C/C(=O)CC(=O)/C=C/c2ccc(N(C)C)cc2)cc1
inactive: [1] 22.2% | [2] 21.3% | [3] -28.2% | [4] -27.4% | [5] -4.3% | [6] 0.8%

COCCNc1cncc(C(N)=O)c1
inactive: [1] 15% | [2] 6.9% | [3] 9.15% | [4] -19.2% | [5] 2.45% | [6] 10.9%

CCOC(=O)C(C(C)=O)C(CC(=O)OC)NC(=O)OCc1ccccc1 (stereo unspecified)
inactive: [1] -24.5% | [2] -21.9% | [3] -60.6% | [4] -57.2% | [5] -32.2% | [6] -35.5%

Nc1cccc(C(F)(F)F)c1
inactive: [1] -20.8% | [2] 0.25% | [3] -16.3% | [4] -58.5% | [5] 18.4% | [6] -0.05%

CN1CCC(O)(c2ncc(Br)c3ccccc23)CC1
inactive: [1] 17.1% | [2] -7.8% | [3] 24.9% | [4] 10.8% | [5] 11.2% | [6] 39.6%

COc1ccc(Nc2ccnc3cc(Cl)ccc23)cc1CCN
inactive: [1] 4.65% | [2] 8.85% | [3] 24% | [4] 10.6% | [5] -5.9% | [6] -5.8%

Clc1cccc(-c2sc(-c3ccsc3)cc2Cc2ccsc2)c1
inactive: [1] -21.2% | [2] -20.1% | [3] -22.1% | [4] -28.6% | [5] -24.1% | [6] 2.1%

CN(C)C1Cc2ccccc2C1OC(=O)c1ccccc1 (stereo unspecified)
inactive: [1] 27% | [2] 20.2% | [3] 11% | [4] 22.1% | [5] 14.6% | [6] 37.1%

Oc1ccc(C2SCc3nc4ccccc4n32)cc1 (stereo unspecified)
inactive: [1] -7.85% | [2] -17.9% | [3] -35.9% | [4] -7.3% | [5] -45.1% | [6] -25.1%

CCCC(=O)OCCC(C)C
inactive: [1] 30.9% | [2] 10.3% | [3] 13.3% | [4] -29.9% | [5] -13.5% | [6] 22.4%

CS(=O)c1ccc(/C=C2/C=Cc3ccccc32)cc1 (stereo unspecified)
inactive: [1] 32.8% | [2] 27.3% | [3] 30.5% | [4] 22.1% | [5] 48.7% | [6] 36%

CCC(=O)NCC(=O)O
inactive: [1] -4.15% | [2] -10.6% | [3] -16.1% | [4] 0.3% | [5] 8.15% | [6] -6.15%

Cc1ccc2c(c1)C(=O)/C(=N/Nc1ccc(Cl)cc1)CCO2
inactive: [1] 7.65% | [2] -16.1% | [3] 6.2% | [4] -2% | [5] 6.8% | [6] 4.65%

O=C(c1cccnc1)c1cc(-c2ccccn2)c(=O)n2ccccc12
inactive: [1] 0.7% | [2] 1.95% | [3] -13.6% | [4] -1.05% | [5] -15.8% | [6] -36.6%

CC(=O)NNc1nc(C)c(C(=O)NNC(=O)C(=O)Nc2cccc(C(C)=O)c2)s1
inactive: [1] 7.3% | [2] 0.5% | [3] -23.1% | [4] 36.5% | [5] 0.85% | [6] -12.3%

Clc1ccc(C(CI)c2ccccc2Cl)cc1 (stereo unspecified)
inactive: [1] 10.8% | [2] 11.3% | [3] 12.3% | [4] 13.8% | [5] 27.9% | [6] 6.05%

Nc1cc(C(Br)(Br)Br)nc2ccccc12
inactive: [1] 17.4% | [2] 7.45% | [3] 16.8% | [4] -0.2% | [5] -11% | [6] 31.8%

CC(C)(C)c1ccc(OCCOCCOc2ccc(C(C)(C)C)cc2S(N)(=O)=O)c(S(N)(=O)=O)c1
inactive: [1] 0.35% | [2] -23.3% | [3] -19.8% | [4] 9.7% | [5] -3.5% | [6] -6.35%

CCC(C)N=Cc1ccccc1O.CCC(C)N=Cc1ccccc1O.[Cu] (stereo unspecified)
inactive: [1] 33.7% | [2] -10.3% | [3] 28.4% | [4] -44.7% | [5] 2.1% | [6] 11.2%

O=C(N/N=C/c1ccc(Cl)cc1)c1cc(-c2ccccc2)nc2ccccc12
inactive: [1] 5.95% | [2] 22.3% | [3] 17.4% | [4] 21.7% | [5] 2% | [6] -5.7%

Cc1nc(N)[nH]c(=O)c1CCCN=Cc1ccc([N+](=O)[O-])cc1
inactive: [1] 4.3% | [2] 6% | [3] 14.4% | [4] 7.7% | [5] 31.6% | [6] 29.9%

CC(=O)CC(=O)Nc1ccccc1C
inactive: [1] -5.2% | [2] 5.95% | [3] 2.4% | [4] -27.4% | [5] -11.2% | [6] -22.7%

CCN(CC)CCSc1nnc(-c2cc(OC)c(OC)c(OC)c2)o1
inactive: [1] 32.5% | [2] 1.1% | [3] -21.1% | [4] 14.8% | [5] 4.2% | [6] -9.85%

C=C(C)Cn1cnc2c1c(=O)n(C)c(=O)n2C
inactive: [1] -0.15% | [2] -9.6% | [3] -14.4% | [4] -37.6% | [5] -14.1% | [6] -5.6%

CCCCCC1OCC(C)(C)C(C(C)C)O1 (stereo unspecified)
inactive: [1] -0.2% | [2] -23.9% | [3] -12.7% | [4] 0.95% | [5] -13.6% | [6] 8.55%

CCNC(=O)NC(=O)C(C)(C)Oc1ccc(Cl)cc1
inactive: [1] -8.4% | [2] 10.4% | [3] 7.4% | [4] 12.5% | [5] 12.4% | [6] 18.8%

N#Cc1[nH]cnc1N
inactive: [1] -6.95% | [2] -5.95% | [3] -11.3% | [4] -37.5% | [5] 7.15% | [6] 4.3%

Cc1cn(C2OC(CO)C(O)C(O)C2O)c(=O)[nH]c1=O (stereo unspecified)
inactive: [1] -1.4% | [2] 5.65% | [3] -5.45% | [4] -3.2% | [5] 15.2% | [6] 0.9%

CC1C(=O)C(c2ccccc2)(c2ccccc2)CC[N+]1(C)C (stereo unspecified)
inactive: [1] 1.1% | [2] 5.4% | [3] 2.8% | [4] -13.7% | [5] 4.1% | [6] 10.4%

FC(F)(c1nnnn1Cc1ccccc1)C(F)(F)C(F)(F)C(F)(F)C(F)(F)C(F)(F)C(F)(F)C(F)(F)c1nnnn1Cc1ccccc1
inactive: [1] 10.2% | [2] 13.7% | [3] -11.7% | [4] -2.65% | [5] 7.95% | [6] 19.3%

CCc1nc(N)nc(N)c1-c1ccc2nnn(O)c2c1
inactive: [1] -11.8% | [2] -7.45% | [3] -4.8% | [4] -40% | [5] 0% | [6] -3.1%

NCCS/C=C/C(=O)Oc1ccc(Br)cc1
inactive: [1] 35.5% | [2] 0.85% | [3] 12.1% | [4] -1.3% | [5] -9.9% | [6] 53.9%

O=CN(Cc1ccccc1)Cc1ccccc1
inactive: [1] 5.15% | [2] 8.2% | [3] 3.65% | [4] 0.95% | [5] -3.8% | [6] -12.6%

CC(=O)OCCOCNC(=S)NN
inactive: [1] -7.55% | [2] 7.8% | [3] 11.2% | [4] -16.3% | [5] -3.95% | [6] -4.8%

COC(=O)c1nc(N)nc(N)c1[N+](=O)[O-]
inactive: [1] -8.45% | [2] -17.7% | [3] -22.6% | [4] -15.2% | [5] -4.05% | [6] -14.9%

Nc1nc2c(nnn2-c2ccc(Cl)cc2)c(=O)[nH]1
inactive: [1] -4.3% | [2] -4.15% | [3] -5.85% | [4] -25.1% | [5] -0.5% | [6] -6.25%

O=C(NCCO)[C@H](O)[C@@H](O)[C@H](O)[C@H](O)CO
inactive: [1] 7.1% | [2] -2% | [3] -3.7% | [4] 16.1% | [5] 14.9% | [6] 15.2%

CC(=O)c1cccc(NCn2nnc3ccccc32)c1
inactive: [1] -47.5% | [2] -8.65% | [3] -62.3% | [4] -4.25% | [5] -45.4% | [6] -34.5%

S=C(Nc1ccccc1)Nc1nc(-c2ccccc2)c(N=Nc2ccc(Cl)cc2)s1
inactive: [1] 42.5% | [2] 2.6% | [3] 22.2% | [4] 18.6% | [5] -0.85% | [6] 9.45%

O=C(c1ccccc1)C1C(C(=O)c2ccccc2)C1c1ccccc1 (stereo unspecified)
inactive: [1] -11.3% | [2] -4.45% | [3] 21.3% | [4] 3.4% | [5] 31.3% | [6] -16.1%

CCCCSCC(NC(=O)/C=C/c1c(C)[nH]c(=O)[nH]c1=O)C(=O)OC (stereo unspecified)
inactive: [1] 16.1% | [2] 20.2% | [3] 31.2% | [4] 22.4% | [5] 7.7% | [6] 28.6%

Reference: PubChem BioAssay (NCI)
